Data published in PubChem BioAssay AID1159580 (chemical genetic matrix, 2015).
The campaign covered roughly 5,500 compounds. About 2,000 (36%) were called active. Roughly 18% stayed inconclusive and do not appear here. Cut-off read from the data, not from the text of the source: active = normalized growth mostly below about 0.91 (no sharp cut-off); inconclusive = no clear call, values can overlap the other calls; inactive = mostly above about 0.92. The list shows a part of the results.

Experiment: chemical genetic growth profiling, strain panel (AID 1159580);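 note: tested at 20 µM; growth read once vehicle control cultures reached saturation at 30 °C; 1 = growth at the plate median or of vehicle wells; lower values mean less growth of the strain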
Settings: growth OD

Measured: normalized growth

CC(C)(C)NCC(O)c1cc(Cl)c(N)c(Cl)c1 (centres undefined)
inactive: S. cerevisiae deletion strains, locus YJR043C, strain POL32, active compounds read low 1.01 | S. cerevisiae deletion strains, locus YJR075W, strain HOC1, active compounds read low 1.01 | S. cerevisiae deletion strains, locus YKL009W, strain mrt4, active compounds read low 1 | S. cerevisiae deletion strains, locus YKL068W, active compounds read low 1 | S. cerevisiae deletion strains, locus YKL085W, strain MDH1 (second series), active compounds read low 1.01 | S. cerevisiae deletion strains, locus YKL085W, strain MDH1, active compounds read low 1.01 | S. cerevisiae deletion strains, locus YKL160W, strain elf1, active compounds read low 0.998 | S. cerevisiae deletion strains, locus YKL190W, strain CNB1, active compounds read low 1 | S. cerevisiae deletion strains, locus YKR001C, strain vps1, active compounds read low 1.01 | S. cerevisiae deletion strains, locus YKR026C, strain gcn3, active compounds read low 0.999 | S. cerevisiae deletion strains, locus YKR091W, strain srl3, active compounds read low 1 | S. cerevisiae deletion strains, locus YLL001W, strain dnm1, active compounds read low 0.983 | S. cerevisiae deletion strains, locus YLL026W, active compounds read low 0.992 | S. cerevisiae deletion strains, locus YLL041C, strain sdh2, active compounds read low 1 | S. cerevisiae deletion strains, locus YLR027C, strain aat2, active compounds read low 0.999 | S. cerevisiae deletion strains, locus YLR039C, strain RIC1, active compounds read low 1.02 | S. cerevisiae deletion strains, locus YLR058C, strain SHM2, active compounds read low 1.02 | S. cerevisiae deletion strains, locus YLR102C, strain apc9, active compounds read low 0.992 | S. cerevisiae deletion strains, locus YLR221C, strain rsa3, active compounds read low 1 | S. cerevisiae deletion strains, locus YLR258W, strain gsy2, active compounds read low 0.993 | S. cerevisiae deletion strains, locus YLR262C, strain YPT6 (second series), active compounds read low 0.999 | S. cerevisiae deletion strains, locus YLR262C, strain YPT6, active compounds read low 1.05 | S. cerevisiae deletion strains, locus YLR268W, strain sec22, active compounds read low 0.977 | S. cerevisiae deletion strains, locus YLR320W, strain mms22, active compounds read low 0.996 | S. cerevisiae deletion strains, locus YLR330W, strain CHS5, active compounds read low 1.01 | S. cerevisiae deletion strains, locus YLR342W, strain FKS1 (second series), active compounds read low 1.02 | S. cerevisiae deletion strains, locus YLR342W, strain FKS1, active compounds read low 1 | S. cerevisiae deletion strains, locus YLR357W, strain rsc2, active compounds read low 1 | S. cerevisiae deletion strains, locus YLR370C, strain arc18, active compounds read low 1 | S. cerevisiae deletion strains, locus YLR371W, strain rom2, active compounds read low 0.991 | S. cerevisiae deletion strains, locus YLR384C, strain iki3, active compounds read low 1 | S. cerevisiae deletion strains, locus YLR418C, strain cdc73, active compounds read low 0.976 | S. cerevisiae deletion strains, locus YML016C, strain PPZ1, active compounds read low 1.01 | S. cerevisiae deletion strains, locus YML032C, strain rad52, active compounds read low 0.992 | S. cerevisiae deletion strains, locus YML120C, strain ndi1, active compounds read low 1.01 | S. cerevisiae deletion strains, locus YML124C, strain tub3, active compounds read low 0.999 | S. cerevisiae deletion strains, locus YMR058W, strain fet3, active compounds read low 0.998 | S. cerevisiae deletion strains, locus YMR078C, strain ctf18, active compounds read low 1 | S. cerevisiae deletion strains, locus YMR125W, strain sto1, active compounds read low 0.99 | S. cerevisiae deletion strains, locus YMR129W, active compounds read low 1.01 | S. cerevisiae deletion strains, locus YMR205C, strain PFK2, active compounds read low 0.982 | S. cerevisiae deletion strains, locus YMR223W, strain ubp8, active compounds read low 1 | S. cerevisiae deletion strains, locus YMR231W, strain pep5, active compounds read low 1 | S. cerevisiae deletion strains, locus YMR263W, strain SAP30, active compounds read low 1.01 | S. cerevisiae deletion strains, locus YMR307W, strain GAS1, active compounds read low 0.995 | S. cerevisiae deletion strains, locus YNL067W, strain RPL9B, active compounds read low 1.01 | S. cerevisiae deletion strains, locus YNL071W, strain lat1, active compounds read low 1 | S. cerevisiae deletion strains, locus YNL128W, strain TEP1, active compounds read low 1.02 | S. cerevisiae deletion strains, locus YNL153C, strain GIM3, active compounds read low 1 | S. cerevisiae deletion strains, locus YNL209W, strain ssb2, active compounds read low 1.01 | S. cerevisiae deletion strains, locus YNL233W, strain BNI4, active compounds read low 1.01 | S. cerevisiae deletion strains, locus YNL248C, strain rpa49, active compounds read low 1 | S. cerevisiae deletion strains, locus YNL250W, strain rad50, active compounds read low 0.989 | S. cerevisiae deletion strains, locus YNL271C, strain bni1, active compounds read low 0.99 | S. cerevisiae deletion strains, locus YNL298W, strain CLA4, active compounds read low 0.992 | S. cerevisiae deletion strains, locus YNL307C, strain MCK1, active compounds read low 0.996 | S. cerevisiae deletion strains, locus YNL322C, strain KRE1 (second series), active compounds read low 0.997 | S. cerevisiae deletion strains, locus YNL322C, strain KRE1, active compounds read low 1.01 | S. cerevisiae deletion strains, locus YNR049C, strain mso1, active compounds read low 0.997 | S. cerevisiae deletion strains, locus YNR052C, strain pop2, active compounds read low 1 | S. cerevisiae deletion strains, locus YOL006C, strain TOP1, active compounds read low 1.05 | S. cerevisiae deletion strains, locus YOL012C, strain htz1 1.23 | S. cerevisiae deletion strains, locus YOL147C, strain pex11, active compounds read low 1 | S. cerevisiae deletion strains, locus YOR001W, strain rrp6, active compounds read low 0.99 | S. cerevisiae deletion strains, locus YOR061W, strain CKA2, active compounds read low 1.01 | S. cerevisiae deletion strains, locus YOR069W, strain VPS5, active compounds read low 1.01 | S. cerevisiae deletion strains, locus YOR070C, strain gyp1, active compounds read low 0.994 | S. cerevisiae deletion strains, locus YOR080W, strain dia2, active compounds read low 0.998 | S. cerevisiae deletion strains, locus YOR083W, strain WHI5, active compounds read low 1 | S. cerevisiae deletion strains, locus YOR106W, strain vam3, active compounds read low 0.996 | S. cerevisiae deletion strains, locus YOR136W, strain idh2, active compounds read low 0.991 | S. cerevisiae deletion strains, locus YOR144C, strain elg1, active compounds read low 0.999 | S. cerevisiae deletion strains, locus YOR184W, strain ser1, active compounds read low 1 | S. cerevisiae deletion strains, locus YOR265W, strain rbl2, active compounds read low 1 | S. cerevisiae deletion strains, locus YOR270C, strain vph1, active compounds read low 0.958 | S. cerevisiae deletion strains, locus YOR290C, strain snf2, active compounds read low 0.971 | S. cerevisiae deletion strains, locus YOR316C, strain cot1, active compounds read low 1 | S. cerevisiae deletion strains, locus YPL051W, strain arl3, active compounds read low 0.995 | S. cerevisiae deletion strains, locus YPL055C, strain LGE1, active compounds read low 0.993 | S. cerevisiae deletion strains, locus YPL078C, strain atp4, active compounds read low 0.991 | S. cerevisiae deletion strains, locus YPL106C, strain sse1, active compounds read low 0.985 | S. cerevisiae deletion strains, locus YPL240C, strain hsp82, active compounds read low 1.01 | S. cerevisiae deletion strains, locus YPL241C, strain CIN2, active compounds read low 1 | S. cerevisiae deletion strains, locus YPR119W, strain clb2, active compounds read low 0.999 | S. cerevisiae deletion strains, locus YPR141C, strain kar3, active compounds read low 0.996 | S. cerevisiae deletion strains, locus YPR163C, strain tif3, active compounds read low 0.999 | S. cerevisiae deletion strains, locus YPR167C, strain met16, active compounds read low 0.994 | S. cerevisiae deletion strains, strain wtn01, active compounds read low 0.971 | S. cerevisiae strains, strain wild type, active compounds read low 1
